Assay outcomes as filed in PubChem BioAssay.
IL1B secr inh: qHTS for Inhibitors of Inflammasome Signaling: IL-1-beta AlphaLISA Primary Screen; THP-1 LPS/ATP IL-1B secretion, AlphaLISA, 16 h; hits give low values; activity change, % at 57.5 µM; 360,000 compounds, 4.7% hits; AID 743279, 2014; in the data active = activity change below about -50%; inconclusive = mostly about -30% to -49%
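Secreted IL-1B measured by AlphaLISA bead assay after 16 h compound exposure of THP-1 cells; compounds (final up to 57.5 uM) added 1 h before LPS (250 ng/mL) and ATP (1.25 mM) stimulation; lower signal means less secretion.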
HT1080NT lethal: qHTS for induction of synthetic lethality in tumor cells producing 2HG: qHTS for the HT-1080-NT fibrosarcoma cell line; 360,000 compounds, 1.6% hits; HT-1080-NT fibrosarcoma viability, CellTiter-Glo ATP luminescence, 48 h; Potency, µM (highest dose often 46.1 µM), inactives show at the top dose activity, negative = less viability, hits mostly cytotoxic;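 note: NT is the 2HG producing partner of a matched IDH1 knockdown line; potency is the fitted concentration of half-maximal effect; 0% = DMSO-treated cells and -100% = media-only wells without cells; nearly all actives have a fitted effect of over 55% in size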
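Viability of the 2HG-overproducing fibrosarcoma line after 48 hours of compound exposure at 37 degrees C was determined by luminescence with CellTiter-Glo, and concentration-effect curves were then fitted and categorized.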
12-LOX inh: Primary qHTS assay for inhibitors of human arachidonate 12S-lipoxygenase (ALOX12): Round 2. Polyunsaturated fatty acid lipoxygenase ALOX12 (Homo sapiens), P18054. purified 12hLO, xylenol orange hydroperoxide absorbance. Potency, µM (titrated, usually from 108 µM), for inactives: top-dose activity change, negative = inhibition, actives largely listed as inhibitors. 580,000 compounds, 1.1% hits; note: potency is the fitted concentration of half-maximal effect
Target sequence (P18054 whole entry, looked up): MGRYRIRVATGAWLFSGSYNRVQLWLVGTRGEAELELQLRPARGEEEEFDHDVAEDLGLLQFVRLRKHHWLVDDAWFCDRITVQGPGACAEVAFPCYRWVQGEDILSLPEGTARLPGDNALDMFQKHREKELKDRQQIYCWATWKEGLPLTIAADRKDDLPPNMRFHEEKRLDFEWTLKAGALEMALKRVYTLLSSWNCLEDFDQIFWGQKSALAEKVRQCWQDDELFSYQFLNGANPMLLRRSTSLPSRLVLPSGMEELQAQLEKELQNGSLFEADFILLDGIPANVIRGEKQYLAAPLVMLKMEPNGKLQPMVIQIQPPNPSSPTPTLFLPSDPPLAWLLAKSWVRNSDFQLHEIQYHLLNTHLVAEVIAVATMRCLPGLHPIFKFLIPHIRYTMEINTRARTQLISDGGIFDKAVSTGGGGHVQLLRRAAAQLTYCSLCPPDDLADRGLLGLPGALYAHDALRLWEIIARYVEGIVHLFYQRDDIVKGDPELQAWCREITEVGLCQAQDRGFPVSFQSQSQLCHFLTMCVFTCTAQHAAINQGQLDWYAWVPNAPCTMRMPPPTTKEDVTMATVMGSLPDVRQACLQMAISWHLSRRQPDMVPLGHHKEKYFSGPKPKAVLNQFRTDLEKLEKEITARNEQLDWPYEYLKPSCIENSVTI
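Hydroperoxide product was detected by ferrous iron/xylenol orange as the 573 to 405 nm absorbance ratio. Arachidonic acid at 40 uM (final) was turned over for 30 min at room temperature by 150 nM human 12hLO, pH 7.0 Hepes buffer, after 15 min compound preincubation.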
TDP1 cell noCPT: qHTS for Inhibitors of human tyrosyl-DNA phosphodiesterase 1 (TDP1): qHTS in cells in absence of CPT | DT40 Tdp1-/- hTDP1 cells, no CPT, ATP luminescence, 48 h | Potency, µM (titrated, usually from 46.2 µM), for the others: top-dose activity change, negative = growth inhibition, hits mostly inhibitors | 420,000 compounds, 15% hits; note: potency is the fitted concentration of half-maximal effect; nearly all actives have a fitted effect of over 55% in size
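DT40 Tdp1-/-;hTDP1 cells, no CPT (DMSO vehicle only), 400 cells/well; compounds pin-transferred; ≥48 hr, 37 °C; CellTiter-Glo 30 min RT dark, luminescence read.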
HT1080 IDH1KD tx: qHTS for induction of synthetic lethality in tumor cells producing 2HG: qHTS for the HT-1080-IDH1KD cell line; HT-1080 IDH1 knockdown viability, ATP luminescence, 48 h; Potency, µM (titrated, usually from 46.1 µM), for inactives: at the top dose activity, negative = toxicity, usual class: cytotoxic; 360,000 compounds, 2% hits; AID 686971, 2013;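 note: potency is the fitted concentration of half-maximal effect; 0% = DMSO wells and -100% = cell-free medium wells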
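CellTiter-Glo luminescence after 48 h compound exposure at 37 degrees C of IDH1-knockdown HT-1080 cells in 5% FBS RPMI. %Activity scaled between DMSO wells and cell-free media wells, with curves fitted and assigned curve classes.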
TDP1 cell CPT: qHTS for Inhibitors of human tyrosyl-DNA phosphodiesterase 1 (TDP1): qHTS in cells in presence of CPT. 420,000 compounds, 12% hits. chicken DT40 Tdp1-/-;hTDP1 cells + 20 nM CPT, ATP luminescence, 48 h. Potency, µM (doses to about 46.2 µM), without a hit: at the highest dose activity change, negative = growth inhibition, hits mostly inhibitors; note: potency is the fitted concentration of half-maximal effect; nearly all actives have a fitted effect of over 55% in size
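Chicken DT40 Tdp1-/- cells stably complemented with human TDP1 were seeded at 400 cells/well in medium containing 20 nM camptothecin, exposed to pin-transferred compounds, and grown at 37 °C for at least 48 hr. Viability was read as ATP luminescence.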
* = called active by the depositor; [ ] = dose if it differs, or a comment. This is one part of a sample in which hits are shown more often than they occur. Unless noted, calls come from the whole dose curve; as a rule, active = well fitted curve in the direction sought with a large enough effect; inconclusive = small, poorly fitted or top-dose-only effect, or another doubt; inactive = no such curve, though single readings can be large; an effect the other way counts as inactive or inconclusive. Unless noted, % is set by controls: 0 for no effect and ±100 for the full control effect.

For CCN(CC)S(=O)(=O)c1cc(C(=O)Nc2cccnc2Cl)ccc1Cl the results were IL1B secr inh 43, HT1080NT lethal -10%, 12-LOX inh 11%, TDP1 cell noCPT inconclusive, HT1080 IDH1KD tx -7% and TDP1 cell CPT 5%.
For COc1cccc(CC(=O)NC2CCN(c3cc(-c4ccc(Cl)cc4)[nH]n3)CC2)c1 the results were 12-LOX inh -6%.
For COc1ccc(C)cc1NC(=O)CN1CCCN(S(=O)(=O)c2ccc(Br)cc2)CC1 the results were IL1B secr inh -30, HT1080NT lethal -20%, 12-LOX inh -5%, TDP1 cell noCPT 9.2µM*, HT1080 IDH1KD tx 0% and TDP1 cell CPT inconclusive.
For O=c1[nH]nc(CNc2ccc(Cl)cc2Cl)c2ccccc12 the results were IL1B secr inh 4, HT1080NT lethal -19%, 12-LOX inh -8%, TDP1 cell noCPT inconclusive, HT1080 IDH1KD tx inconclusive and TDP1 cell CPT inconclusive.
Screening Nc1ccc(S(=O)(=O)c2cc(O)c3ccccc3c2O)cc1 returned IL1B secr inh -112*, HT1080NT lethal -3%, 12-LOX inh inconclusive, TDP1 cell noCPT 2.3µM*, HT1080 IDH1KD tx -8% and TDP1 cell CPT 1.5µM*.
CC1(C(=O)Nc2cccc(C(F)(F)F)c2)Cc2c(-c3cccc(C(F)(F)F)c3)ccnc2O1 (stereo not given) was read as IL1B secr inh -17, HT1080NT lethal inconclusive, 12-LOX inh -15%, TDP1 cell noCPT inconclusive, HT1080 IDH1KD tx inconclusive and TDP1 cell CPT inconclusive.
`COCCCn1c(SCC(=O)c2ccc(OC)cc2)nnc1-c1ccc(Cl)cc1` gave 12-LOX inh 19%.
For Fc1cccc(Cl)c1C1NC(=S)NC2=C1CCc1ccccc12 (stereo not given) the results were 12-LOX inh 40µM*.
For O=C(NCCn1ccc2ccccc21)c1cccc([N+](=O)[O-])c1 the results were IL1B secr inh 0, HT1080NT lethal 0%, 12-LOX inh inconclusive, TDP1 cell noCPT 23µM*, HT1080 IDH1KD tx 4% and TDP1 cell CPT 29µM*.
`CCc1nc2c(OCc3ccccc3C(=O)OC)cccn2c1N(C)C(=O)CC(C)C` gave IL1B secr inh 10, HT1080NT lethal 9%, 12-LOX inh inconclusive, TDP1 cell noCPT 13µM*, HT1080 IDH1KD tx 1% and TDP1 cell CPT 16µM*.
`O=C(CSc1ncnc2ccccc12)N(C1CCCCC1)C1CCS(=O)(=O)C1` (stereo not given) gave 12-LOX inh -42%.
Screening CC(C)NC(=O)NC[C@H]1O[C@@H](CC(=O)NCCN(C)C)[C@H](O)[C@@H]1O returned 12-LOX inh 13%[176 µM].
O=[N+]([O-])c1c(Nc2ccccn2)cc(Cl)c2nonc12 was read as IL1B secr inh -101*, HT1080NT lethal inconclusive, 12-LOX inh inconclusive, TDP1 cell noCPT 5.2µM*, HT1080 IDH1KD tx inconclusive and TDP1 cell CPT 1.8µM*.
For COc1ccc(NC(=O)c2cc(-c3ccc(F)cc3OC(C)C)n[nH]2)cn1 the results were IL1B secr inh 39, HT1080NT lethal inconclusive, 12-LOX inh -25%, TDP1 cell noCPT 23µM*, HT1080 IDH1KD tx 26% and TDP1 cell CPT inconclusive.
COc1ccc(Cl)cc1NC(=O)C1CCN(c2ncnc3c2nc2n3CCCCC2)CC1 was read as 12-LOX inh inconclusive, TDP1 cell noCPT 9.2µM* and TDP1 cell CPT 16µM*.
CC(C)(C)c1ccc(OCCC(=O)OCC(=O)Nc2cccnc2Cl)cc1 was read as IL1B secr inh -10, HT1080NT lethal 2%, 12-LOX inh -19%, TDP1 cell noCPT 16µM*, HT1080 IDH1KD tx -3% and TDP1 cell CPT inconclusive.
COc1ccccc1NC(=O)CN1CC2CC(C1)[C@H]1CCCC(=O)N1C2 (stereo not given in full) was read as 12-LOX inh 37%.
For NC(=O)NN=C1CCC(OCc2ccccc2)CC1CC(=O)O (stereo not given) the results were IL1B secr inh -13, HT1080NT lethal 15%, 12-LOX inh -7%, TDP1 cell noCPT 1%, HT1080 IDH1KD tx 9% and TDP1 cell CPT -2%.
For COc1ccc(C2=NOC3(CCCN(C(=O)C4CCCCC4)C3)C2)cc1 (stereo not given) the results were 12-LOX inh 2%[6.33 µM].
`Brc1ccc(CNCCCSc2nnnn2-c2ccccc2)cc1` gave 12-LOX inh inconclusive, TDP1 cell noCPT 16µM* and TDP1 cell CPT inconclusive.
For CC(=O)c1c(C)oc2ccc(NS(=O)(=O)c3cccs3)cc12 the results were IL1B secr inh 0, HT1080NT lethal -17%, 12-LOX inh -13%, TDP1 cell noCPT inconclusive, HT1080 IDH1KD tx -6% and TDP1 cell CPT inconclusive.
`COc1ccc2cc(C=O)n(C)c2c1` gave IL1B secr inh 21, HT1080NT lethal 0%, 12-LOX inh -9%, TDP1 cell noCPT 3%, HT1080 IDH1KD tx 13% and TDP1 cell CPT -4%.
COc1ccc(-n2c(-c3ccc(F)cc3)cnc2SCC(=O)NCc2ccco2)cc1 was read as IL1B secr inh inconclusive, HT1080NT lethal 1%, 12-LOX inh -13%, TDP1 cell noCPT -30%, HT1080 IDH1KD tx -15% and TDP1 cell CPT -18%.
O=C(NC1CCCC1)C(c1ccccc1)N(Cc1ccccc1)C(=O)c1csnn1 (stereo not given) was read as IL1B secr inh -13, HT1080NT lethal 1%, 12-LOX inh -21%, TDP1 cell noCPT -24%, HT1080 IDH1KD tx 0% and TDP1 cell CPT 13%.
Screening CCc1cccc(CC)c1NC(=O)CN1CC(C)SC1=NC1CCCCC1 (stereo not given) returned IL1B secr inh 0, HT1080NT lethal 5%, 12-LOX inh -10%, TDP1 cell noCPT 13µM*, HT1080 IDH1KD tx 5% and TDP1 cell CPT 21µM*.
